# Assay outcomes: PubChem, National Center for Advancing Translational Sciences (NCATS)
# Rows were chosen to be rich in hits. Some 10% of all compounds tested hit in one or more screens of this group.
# JMJD2A Tudor inh: blocks the human JMJD2A Tudor domain; O75164; AlphaScreen JMJD2A-Tudor / H3K4me3 peptide binding; Potency, µM (top dose mostly 114 µM), for inactives: at the top dose activity change, negative = inhibition, usual class: inhibitors; 390,000 compounds, 4.4% hits; AID 504339; note: % is set by controls: 0 for no effect and ±100 for the full control effect; nearly all actives have a fitted effect of over 50% in size
# G9a inh: blocks human histone lysine methyltransferase G9a; Q96KQ7; G9a H3K9 monomethylation, AlphaScreen, 2 h; Potency, µM (titrated, usually from 102 µM), inactives show at the top dose activity, negative = inhibition, hits mostly inhibitors; 350,000 compounds, 8.8% hits; AID 504332; note: % is set by controls: 0 for no effect and ±100 for the full control effect; nearly all actives have a fitted effect of over 75% in size
#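 Using a bead-based AlphaScreen, monomethylated H3K9 product from 2 h room-temperature reactions (G9a 20 nM, peptide 500 nM, SAM 20 uM) was detected with 0.5 ug/mL rabbit anti-H3K9me1 antibody.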
# GLS inh: glutaminase GLS (human) inhibition; O94925; GLS enzymatic activity, qHTS titration; Potency, µM (titrated, usually from 45.5 µM), for the others: at the highest dose activity change, negative = inhibition, hits mostly inhibitors; 410,000 compounds, 0.21% hits; AID 624170; note: % is set by controls: 0 for no effect and ±100 for the full control effect
#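 Coupled fluorescence readout: glutamate oxidase/HRP/Amplex Red detect glutamate formed by hKGA from L-glutamine (1 mM solution added). Buffer 45 mM KH2PO4 pH 8.2, 0.02% Tween-20; reads at t0 and 30 min RT.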
# HP1b chromo inh: blocks HP1-beta chromodomain binding to methylated histone tails; P83916; AlphaScreen HP1-beta / biotin-H3K9me3 peptide binding; Potency, µM (titrated, usually from 114 µM), inactives show top-dose activity change, negative = inhibition, actives largely listed as inhibitors; 390,000 compounds, 0.56% hits; note: nearly all actives have a fitted effect of over 70% in size
#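 HP1-beta protein (50 nM final) preincubated 30 min at room temperature with biotinylated H3(1-18)K9me3 peptide (50 nM) in PBS pH 7.4, 0.01% Tween-20, then compound added for 30 min. AlphaScreen streptavidin donor/nickel chelate acceptor beads (10 ug/mL final), 30 min dark, luminescence read.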
# BAZ2B inh: inhibitors of human BAZ2B bromodomain; Potency, µM (titrated, usually from 114 µM), for inactives: top-dose activity change, negative = inhibition, hits mostly inhibitors; 360,000 compounds, 4.4% hits; AID 504333; Q9UIF8; AlphaScreen BAZ2B-H3K14Ac peptide displacement; note: % is set by controls: 0 for no effect and ±100 for the full control effect; nearly all actives have a fitted effect of over 60% in size
#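 Inhibition is scored as reduced AlphaScreen emission. The BAZ2B/b-H3(5-23)K14Ac complex (50 nM each) in PBS pH 7.4, 0.01% Tween-20 meets compound (up to 110 uM) for 30 min at RT before bead addition.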
# Active calls of the source: *; ? = inconclusive; . = not tested or not shown; [ ] = remark or other dose. Calls come from the whole dose curve; as a rule, active = well fitted curve in the direction sought with a large enough effect; inconclusive = small, poorly fitted or top-dose-only effect, or another doubt; inactive = no such curve, though single readings can be large; an effect the other way counts as inactive or inconclusive. Potency is the fitted concentration of half-maximal effect.
SMILES,JMJD2A Tudor inh,G9a inh,GLS inh,HP1b chromo inh,BAZ2B inh
Cc1cccc(-c2nsc(SCC(=O)Nc3nccs3)n2)c1,?,10µM*,-15%,-8%,-5%
Cn1c(SCC(=O)NC2CCCC2)nnc1-c1ccccn1,-3%,.,0%,35%,?
Cc1c(/C=N/Nc2nc3ccccc3[nH]2)c2ccccc2n1C,32µM*,.,?,50µM*,18µM*
Cc1cccc(C(=O)N[C@H](C(=O)OCc2cc(=O)n3c(n2)sc2ccccc23)C(C)C)c1,?,-7%[59 µM],-30%,-27%,40µM*
COc1ccccc1C(=O)NCCC(=O)N(C)CC(=O)Nc1ccc(N2CCOCC2)cc1,-6%,45µM*,26%,38%,10%
O=C(N/C=C/c1ccco1)OCc1ccccc1,-31%,50µM*,-16%,35%,?
Cc1ccc(Cl)cc1NC(=O)Cn1ncc2c(C)n(Cc3ccccc3F)c(C)c2c1=O,-25%,-24%[59 µM],-3%,15%,?
CCc1ccc(NC(=O)CCn2cccc2)cc1,-30%[57.1 µM],50µM*,4%,-17%,?
NC(=O)COc1cccc2cccnc12,5%,45µM*,-8%,22%,0%
COC(=O)c1[nH]c2ccc(C)cc2c1NC(=O)Nc1ccc(OC)cc1,8%[11.4 µM],45µM*,-20%,43%,13%
N#CC1=C(c2ccccc2)/C(=C/c2ccccc2)OC1=O,?,13µM*,33%,?,22µM*
COc1ccc(C2CC(=O)Oc3c(C(CCN4CCOCC4)c4cc(OC)c(OC)c(OC)c4)c(OC)cc(OC)c32)cc1 (stereo unspecified),?,?,-3%,9%,-37%
Cc1nc(SCc2nc3c(O)cccc3[nH]2)c2oc3ccccc3c2n1,28µM*,.,0%,24%,.
CN(C)CCCN(C(=O)c1ccc(Br)s1)c1nc2cc3c(cc2s1)OCO3,-22%[11.4 µM],?,1%,43%,-37%
Cc1ccc(NC(=O)Cn2nnc3ccccc32)cc1,-15%,?,7%,28%,-15%
CCOc1ccc(C(=S)N2CCN(C)CC2)cc1,-4%,40µM*,14%,-2%,-19%
COc1ccc(C(=O)CSc2nnc(Cn3nnc4ccccc43)n2C)cc1,-14%,?,-10%,6%,-16%
COc1ccc(-c2csc(NCCc3nc4cc(Cl)c(N5CCCCC5)cc4n3CCOCCO)n2)cc1,-29%,.,9%,17%,.
O=C(NCc1ccc(Br)cc1)OC1CC2CC1[C@H]1CCCCN1C2=O (stereo partly specified),.,.,-1%,.,.
O=c1[nH]c(-c2ccccn2)nc2ccccc12,56µM*,19%,2%,40%,45µM*
COc1ccc(CCN(C)C2CCCN(C(=O)c3ccnn3C)C2)cc1OC (stereo unspecified),-11%,.,-13%,19%,-6%
CCOC(=O)c1cnc2cc3c(cn2c1=O)CCCC3,-11%,3%,3%,4%,3%
CCCC(c1nnnn1CC1CCCO1)N1CCN(c2ccccc2)CC1 (stereo unspecified),-1%,56µM*,0%,42%,?
CC1(OC(=O)C2CCCC2)C(=O)C=C2C=C(c3ccsc3)N(CC3CC3)C=C2C1=O (stereo unspecified),?,28%[12.7 µM],0%,-19%,?
CCCCC(=O)Nc1cc2nn(-c3ccc(OC)cc3)nc2cc1C,-5%,-13%[59 µM],8%,7%,-4%
SMILES,JMJD2A Tudor inh,G9a inh,GLS inh,HP1b chromo inh,BAZ2B inh
Cc1ccc(-c2nc(CS(=O)(=O)CC(=O)N3CCN(c4ccccc4)CC3)c(C)o2)cc1,?,-38%[59 µM],6%,3%,56µM*
O=C(CSc1nnc(NC(=O)c2c(F)cccc2F)s1)Nc1ccc(F)cc1,-17%,9%,-5%,34%,-14%
CC(Sc1nnc2ccccn12)C(=O)Nc1ccc(N2CCOCC2)cc1 (stereo unspecified),-15%,.,18%,9%[57 µM],.
Cc1ccc(OCCN2CCCCCC2)c(C)c1,-23%,-1%[12.7 µM],27%,8%,-6%
CN(C)CCCNC(=O)/C(=C\c1ccc(-c2cccc([N+](=O)[O-])c2)o1)NC(=O)c1ccccc1,?,50µM*,?,-5%,-39%
O=C(COc1ccc(Cl)cc1)NCc1nnc(SCC(=O)Nc2ccc3c(c2)OCCO3)o1,79µM*,19%[59 µM],7%,?,6%
NC(=O)COC(=O)c1cccc(S(=O)(=O)N2CCN(c3ccccc3)CC2)c1,0%,-31%,2%,20%,16%
